TROY signal inh – inhibitors of TROY-driven NF-kB signaling, primary screen, Q293 LMP1-TROYcd cells, NF-kB luciferase, uHTS; Q293 LMP1-TROYcd NF-kB luciferase reporter, 4 h; inhibition, % at 10 µM; 0.98% of 360,000 active; AID 1347056, 2019;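 active = compounds whose plate-normalised and pattern-corrected inhibition of the luciferase reporter signal at the single screening dose is 50% or more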
LGR2 inh – inhibitors of bursicon-induced LGR2 CRE-luciferase signal, primary screen, cell-based, HEK293, CRE-luciferase reporter, bursicon stimulation; bursicon-stimulated, 4 h; inhibition, % at 9.99 µM; 0.35% of 380,000 active;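 active = drop in luminescence signal, shown as inhibition above about 50% in the replicate tests, limit read from the data, passing the limit was not always enough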;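 note: agonist challenge used bursicon conditioned medium at about half maximal strength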
TWEAK-Fn14 inh – inhibitors of TWEAK-Fn14 signaling, primary screen, luciferase reporter cells, uHTS. TWEAK-stimulated Fn14 reporter cells, luciferase luminescence, 8 h. inhibition, % at 10 µM. 2% of 360,000 active; in the data active = inhibition above about 50%
PAX8 reporter – inhibitors of PAX8-driven TPO luciferase reporter, primary screen, RMG-I cells, single concentration | SteadyGlo, 24 h | inhibition, % at 12.6 µM | 1.2% of 360,000 active | AID 652154, 2013;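 active = mean replicate inhibition at least 60% with every replicate also reaching 60%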;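 note: luciferase light reporting Pax8 driven TPO promoter activity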
EWS-Fli block – EWS/Fli-driven NR0B1 reporter inhibitors, primary screen, A673 cells, NR0B1 luciferase, luminescence, MLPCN library. viability-normalised. inhibition, % at 12.6 µM. 0.67% of 350,000 active;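 active = mean inhibition of at least 50% after viability correction, with every replicate also passing that limit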;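 note: firefly luciferase signal divided by Alamar Blue viability fluorescence both relative to DMSO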
Large screens that a line does not name were inactive. A selection: hits, their analogues and other compounds. The true share with any hit is near 2.8%.

C[C@@H]1CN([C@@H](C)CO)C(=O)Cc2cc(NC(=O)Nc3cccc4ccccc34)ccc2O[C@H]1CN(C)Cc1ccncc1	none (no result: TROY signal inh, TWEAK-Fn14 inh, EWS-Fli block)
O=C(C[C@H]1C=C[C@H](NC(=O)C2CC2)[C@@H](CO)O1)NCCCN1CCOCC1	none (no result: TROY signal inh, TWEAK-Fn14 inh)
COc1ccc(-c2cc3nnc(-c4ccccc4)nc3s2)cc1	TROY signal inh 63, TWEAK-Fn14 inh 72 (no result: LGR2 inh, PAX8 reporter, EWS-Fli block)
COc1ccc(-c2cn(CC[C@H]3CC[C@@H](NC(=O)Cc4ccccn4)[C@H](CO)O3)nn2)cc1	PAX8 reporter 77 (no result: TROY signal inh, TWEAK-Fn14 inh)
COc1cc(-c2cnc3c(NC=O)cc(-c4ccc(N5CCN(C)CC5)cc4)cn23)cc(OC)c1OC	none
COc1ccc(NC(=O)COc2ccc(/C=C/c3cc[n+](C)cc3)cc2OC)cc1	none
C[C@@H]1CCCCO[C@@H](CN(C)Cc2ccc(C(=O)O)cc2)[C@@H](C)CN([C@H](C)CO)C(=O)c2cc(NC(=O)c3ccccc3)ccc2O1	none (no result: TROY signal inh, TWEAK-Fn14 inh)
COc1ccc(-c2nc(CN3CCN(c4ncnc5ccccc45)CC3)c(C)o2)c(OC)c1	TWEAK-Fn14 inh 59.0
CCC(=O)N1c2ccc(S(=O)(=O)N3CCN(c4ccc([N+](=O)[O-])cc4)CC3)cc2CC1C (configuration not stated)	PAX8 reporter 68.4
COc1cccc2c1OC1(C)CC2NC(=O)N1c1cccc(C(=O)Nc2ccc3c(c2)OCCO3)c1 (configuration not stated)	TWEAK-Fn14 inh 83 (no result: PAX8 reporter, EWS-Fli block)
O=[N+]([O-])c1ccc(N2CCN(Cc3ccccc3)CC2)c2c1no[n+]2[O-]	LGR2 inh 102, PAX8 reporter 99
O=C1c2cccc3c([N+](=O)[O-])ccc(c23)C(=O)N1Cc1cccnc1	TROY signal inh 64, LGR2 inh 103
COc1cc(/C=N/NC(=O)COc2cccc(F)c2)ccc1OS(=O)(=O)c1ccc(C)cc1	TWEAK-Fn14 inh 51
C=CC[C@@H](CC(=O)N[C@H](CO)Cc1ccccc1)C(=O)N[C@H](COC(=O)[C@@H](CC=C)Cc1ccc(F)cc1)Cc1c[nH]c2ccccc12	TROY signal inh 69, TWEAK-Fn14 inh 66, PAX8 reporter 88
Cn1cnc(S(=O)(=O)N2CC[C@@H]3[C@H]2c2cc(C#Cc4ccc(F)cc4)ccc2N[C@@H]3CO)c1	none (no result: TROY signal inh, TWEAK-Fn14 inh)
CN(C)c1ccc(CNC(=O)C2(C)Cc3c(-c4ccc5c(c4)OCO5)ccnc3O2)cc1 (configuration not stated)	EWS-Fli block 58.7
C[C@H](CO)N1C[C@H](C)[C@H](CN(C)S(=O)(=O)c2ccccc2C#N)OCc2ccccc2-c2ccccc2C1=O	none (no result: TROY signal inh, TWEAK-Fn14 inh)
O=C(Nc1ccccc1)N1CCc2scc[n+]2-c2ccccc21	PAX8 reporter 111.7
O=C1N/C(=C/c2cccn2-c2ccccc2)C(=O)N1Cc1ccc(F)cc1	none (no result: EWS-Fli block)
CO[C@@H]1CN(C)C(=O)c2cc(NC(=O)c3cccc(F)c3)ccc2OC[C@H](C)NC[C@H]1C	none (no result: TROY signal inh, TWEAK-Fn14 inh, PAX8 reporter)
CCN1CCN(Cc2ccc(NC(=O)c3cc(NC(=O)c4cncc(-c5ccc(C#N)cc5)c4)cc(OC)c3)cc2C(F)(F)F)CC1	PAX8 reporter 108.0
C[C@@H]1CCCCO[C@H](CN(C)Cc2ccncc2)[C@H](C)CN([C@@H](C)CO)C(=O)c2cc(NC(=O)c3ccccc3)ccc2O1	PAX8 reporter 70, EWS-Fli block 58 (no result: TROY signal inh, TWEAK-Fn14 inh)
CC(=O)Oc1cccc(N2C(=O)c3ccccc3C2=O)c1	PAX8 reporter 78
C/C(=N\NC(=O)c1cc2ccccc2cc1O)c1cccs1	TWEAK-Fn14 inh 53
Cc1onc(-c2ccccc2)c1NC(=O)Nc1c(-c2ccccc2)noc1C	none (no result: LGR2 inh)
Cc1cccc2sc(NC(=O)C3CCN(S(=O)(=O)c4cc([N+](=O)[O-])ccc4Cl)CC3)nc12	TWEAK-Fn14 inh 54
Cc1ccc(-c2nnc(CSc3nc(C(C)C)nc4sc(C)c(C)c34)o2)cc1	TWEAK-Fn14 inh 83 (no result: TROY signal inh, LGR2 inh, PAX8 reporter, EWS-Fli block)
COc1cc(-c2cnc3c(NC(C)=O)cc(-c4ccc(N5CCN(C)CC5)cc4)cn23)cc(OC)c1OC	TROY signal inh 63, TWEAK-Fn14 inh 54
C[C@@H]1CN([C@H](C)CO)C(=O)c2cccc(NC(=O)c3nc4ccccc4s3)c2O[C@@H]1CN(C)S(=O)(=O)c1cn(C)cn1	none (no result: TROY signal inh, TWEAK-Fn14 inh, PAX8 reporter)
Cc1cnc(NC(=O)c2ccc(OCC3CCCO3)cc2)s1 (configuration not stated)	LGR2 inh 86.9, TWEAK-Fn14 inh 84.7, EWS-Fli block 63.5
CCCOc1ccccc1N/C(N)=N/c1nc(C)cc(C)n1	none
CN1CCN(C(=O)C[C@H]2CC[C@H]3[C@@H](COC[C@H](O)CN3C(=O)C3CC3)O2)CC1	none (no result: TROY signal inh, TWEAK-Fn14 inh)
C=C1CCC[C@]2(C)C[C@H]3OC(=O)C(CN4CCOCC4)[C@H]3C[C@@H]12 (some centres not stated)	none (no result: LGR2 inh)
O=C(Nc1ccc(F)cc1)N1C[C@@H]2[C@H](c3ccccc31)[C@H](CO)N2C(=O)c1ccccn1	none (no result: TROY signal inh, TWEAK-Fn14 inh)
O=C(CN(c1cccc(C(F)(F)F)c1)S(=O)(=O)c1ccc(Cl)c([N+](=O)[O-])c1)NCc1ccccc1	none (no result: EWS-Fli block)
COc1ccccc1-c1cc(C(=O)N2CCCC2)no1	none
COc1ccc(S(=O)(=O)Nc2ccc3c(c2)C(=O)N([C@@H](C)CO)C[C@H](C)[C@H](CN(C)Cc2ccc(Cl)c(Cl)c2)OCCCC[C@@H](C)O3)cc1	none (no result: TROY signal inh, TWEAK-Fn14 inh)
Cc1cccc(N(C)S(=O)(=O)c2ccc(-c3cc(C)no3)s2)c1	EWS-Fli block 53.6
CCOC(=O)[C@]12CCCC=C1N(Cc1cccc3ccccc13)C(=O)[C@H](CC(=O)NCc1ccc(OC)c(OC)c1)C2	LGR2 inh 39.8
CO[C@@H]1CN(C)C(=O)c2cc(NC(=O)c3ccno3)ccc2OC[C@@H](C)NC[C@@H]1C	none (no result: TROY signal inh, TWEAK-Fn14 inh)
CCOC(=O)/C=C/C(=O)Nc1cc(S(=O)(=O)Nc2ccc(OC)cc2)ccc1N1CCOCC1	TWEAK-Fn14 inh 56, PAX8 reporter 98
COc1ccccc1-c1csc2ncnc(Sc3nnnn3C)c12	none
CCOc1cc2c(cc1O)CCC1C2CCC2(C)C(O)CCC12 (configuration not stated)	EWS-Fli block 55
O=c1cc(-c2ccccc2)nc2c(-c3ccccc3)c(C(F)(F)F)[nH]n12	TROY signal inh 56
COC(=O)/C(=C1/Oc2ccc(C(C)(C)C)cc2S1)C(F)(F)F	none
C[C@@H]1CCCCO[C@H](CN(C)Cc2ccc(C(=O)O)cc2)[C@H](C)CN([C@@H](C)CO)C(=O)c2cc(NC(=O)c3ccccc3)ccc2O1	none (no result: TROY signal inh, TWEAK-Fn14 inh)
Cc1ccc(C)c(N2CCN(C(=O)Cn3cccc3)CC2)c1	none (no result: PAX8 reporter, EWS-Fli block)
Cc1ccc(C(=O)Nc2nc(-c3ccccn3)cs2)o1	none
CO[C@@H]1CN(C)C(=O)c2cc(NS(C)(=O)=O)ccc2OC[C@@H](C)N(C(=O)C2CCC2)C[C@H]1C	none (no result: TROY signal inh, TWEAK-Fn14 inh, PAX8 reporter)
Cc1cc(=O)n(Cc2ccccc2)c2ccccc12	none
Cc1ccc(Cl)cc1N1CCN(C(=O)c2ccc(CS(=O)Cc3ccc(Cl)cc3)o2)CC1 (configuration not stated)	TROY signal inh 53.6
CN(C)c1ccc2c(c1)[C@@H]1C[C@@H](CC(=O)NCc3ccccc3F)O[C@@H](CO)[C@@H]1O2	none (no result: TROY signal inh, TWEAK-Fn14 inh, PAX8 reporter)
O=C(NCCCn1ccnc1)C1CCN(S(=O)(=O)c2ccc(F)cc2)CC1	TWEAK-Fn14 inh 86.2
